Rows were chosen to be rich in hits. Some 7% of all compounds tested hit in one or more screens of this group.
S2 tox = reduces viability in counter-screen for ATXN expression inhibitors; S2 cells (HEK-293 line with an ATXN2-luciferase reporter) viability, CellTiter-Fluor protease fluorescence, 24 h; Potency, µM (series often up to 56.7 µM), hits mostly cytotoxic; 0.49% of 400,000 active; AID 651635; also: potency is read from the fitted curve at half-maximal effect; nearly all actives have a fitted effect of over 40% in size
a7 integrin act = activates integrin-mediated alleviation for muscular dystrophy; AID 624291; 0.064% of 350,000 active; alpha7betagal myoblasts, beta-gal FDG fluorescence, 48 h; Potency, µM (doses to about 38.3 µM), without a hit: at the top dose activation, most hits filed as activators;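 also: potency is read from the fitted curve at half-maximal effect; 100% = response of the positive control SU9516; nearly all actives have a fitted effect of over 60% in size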
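Alpha7betagal+/- myoblasts (passage 13) were plated 16-24 hr, then exposed to compounds (1:260 dilution of DMSO stock) for 48 hours at 37C. After MPER lysis, β-galactosidase reporter activity was read as FDG fluorescence (ex 480/em 540) after 30 minutes.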
ATXN2 expr inh = reduces ATXN2 reporter expression in HEK-293 cells. HEK-293 ATXN2-luciferase reporter, luminescence, 24 h. 0.72% of 360,000 active. Potency, µM (series often up to 57 µM), for the others: top-dose activity change, negative = inhibition, actives largely listed as inhibitors; also: potency is read from the fitted curve at half-maximal effect; % is scaled to controls: 0 for no effect and ±100 for the full control effect; nearly all actives have a fitted effect of over 55% in size
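ATXN2-luciferase reporter cells (luciferase flanked by upstream and downstream ATXN2 gene portions) were treated 24 h at 37 °C with compounds at up to 57 uM. SteadyGlo luminescence gave expression; GF-AFC fluorescence gave viability.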
DRD3 agonist = activates the human D3 dopamine receptor; 0.58% of 410,000 active; P35462; AID 652048; D3R DiscoveRx beta-arrestin cells, luminescence, 90 min; max activation, %; in the data active = max activation above about 30%; also: 0% is about no effect
Target sequence (P35462 whole entry, looked up): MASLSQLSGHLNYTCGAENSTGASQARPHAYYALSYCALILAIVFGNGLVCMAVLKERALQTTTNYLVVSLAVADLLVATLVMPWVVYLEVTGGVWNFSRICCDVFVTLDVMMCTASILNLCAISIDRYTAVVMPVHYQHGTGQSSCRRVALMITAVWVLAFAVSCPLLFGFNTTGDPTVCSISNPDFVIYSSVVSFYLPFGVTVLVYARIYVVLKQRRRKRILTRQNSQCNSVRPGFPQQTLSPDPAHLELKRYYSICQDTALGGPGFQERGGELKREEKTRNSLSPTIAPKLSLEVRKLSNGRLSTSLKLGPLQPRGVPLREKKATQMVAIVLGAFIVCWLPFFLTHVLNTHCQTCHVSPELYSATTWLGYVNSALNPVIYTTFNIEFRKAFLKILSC
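Cells at 1500/well, incubated overnight, then treated with pinned compounds (dopamine as control) for 90 min at 37 degrees C. DiscoveRx reagent added for 30 - 60 minutes at room temperature; luminescence read.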
IL1B secr inh = blocks inflammasome-driven IL-1 beta release; 4.7% of 360,000 active; AID 743279; activity change, % at 57.5 µM; THP-1 LPS/ATP IL-1B secretion, AlphaLISA, 16 h; hits give low values; in the data active = activity change below about -50%; inconclusive = mostly about -30% to -49%; also: % is scaled to controls: 0 for no effect and ±100 for the full control effect
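Secreted IL-1B measured by AlphaLISA bead assay after 16 h compound exposure of THP-1 cells; compounds (final up to 57.5 uM) added 1 h before LPS (250 ng/mL) and ATP (1.25 mM) stimulation; lower signal means less secretion.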
DRD3 antagonist = blocks the human D3 dopamine receptor; P35462; D3R cells, DiscoveRx beta-arrestin luminescence, antagonist mode; hits give low values; max response, negative = inhibition, %; 2.5% of 360,000 active; AID 652054; in the data active = max response below about -50%; inconclusive = no clear call, values can overlap the other calls; also: % is scaled to controls: 0 for no effect and ±100 for the full control effect
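Cells expressing the human receptor were seeded at 1500 cells/well, incubated overnight at 37 degrees C in 5% CO2, then exposed to library compounds with dopamine controls for 90 minutes at 37 degrees C before luminescent detection.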
An asterisk follows results filed as active; i = inactive; ? = inconclusive; nt = not tested or not shown; ! = not confirmed by another sample. Unless noted, calls follow the shape of the dose curve; as a rule, active = well fitted curve in the direction sought with a large enough effect; inconclusive = small, poorly fitted or top-dose-only effect, or another doubt; inactive = no such curve, though single readings can be large; an effect the other way counts as inactive or inconclusive.

SMILES	S2 tox	a7 integrin act	ATXN2 expr inh	DRD3 agonist	IL1B secr inh	DRD3 antagonist
CC(O)CNCCCOc1cccc(C(F)(F)F)c1 (stereo not drawn)	i	-13%	-19%	-34	1	-71*
Cc1ccc(Cc2nc(-c3ccccn3)no2)cc1	i	-22%	26%	1	-8	-11
O=C(CCCCCNC(=O)N1CCn2c1nc1ccccc12)N[C@@H](Cc1ccccc1)C(=O)O	i	1%	0%	30*	2	-17
COc1ccc(CN(C(=O)c2ccc(OCC(C)C)cc2)C2CCS(=O)(=O)C2)cc1 (stereo not drawn)	i	nt	-7%	-8	nt	nt
O=c1nc(/C=C/c2ccccc2C(F)(F)F)cc(C(F)(F)F)[nH]1	i	-66%	nt	1	-14	69
O=C(Nc1nc(-c2ccccn2)cs1)c1ccc(F)c(S(=O)(=O)N2CCOCC2)c1	?	-31%	?	0	140	0
COc1cc(NS(=O)(=O)c2cc3c(cc2C)N(C)CCO3)cc(OC)c1OC	nt	nt	nt	-10	nt	nt
CCN(CC)S(=O)(=O)c1cc([N+](=O)[O-])ccc1NNC(=O)Nc1ccc(Cl)c(Cl)c1	nt	-65%	?	-7	-67*	-84*
O=C1NC[C@H](Cc2ccccc2)N(C[C@H]2CCCN2C[C@H](Cc2ccccc2)N2C[C@H](Cc3ccc(O)cc3)N(CC3CCCCCC3)C(=O)C2=O)C1=O	?	0%	?	-13	0	9
CN(C)CCCN(C(=O)c1ccc(S(=O)(=O)N2CCCCC2)cc1)c1nc2cc3c(cc2s1)OCO3	i	19%	-31%	-10	-63*	?
CC[C@H](C)C(C(=O)N1CCN(C(=O)OC(C)(C)C)CC1)n1cc(C(Cc2ccc(O)cc2)NC(=O)OC(C)(C)C)nn1 (stereo partly drawn)	i	8%	-14%	52*	-11	73
COC(=O)CSc1nc(SCc2ccccc2Cl)nc2c1CCCC2	i	6%	-27%	-1	19	-11
CCOC(=O)N1CCC2(CC1)C(C(=O)C13CC4CC(CC(C4)C1)C3)C2(C#N)C#N (stereo not drawn)	i	-22%	-1%	2	-54*	?
O=C(CCCc1ccccc1)Nc1ccnn1C1CCN(Cc2ccccc2)CC1	i	-1%	-19%	-15	-12	-3
CC(O)C1C(=O)OC2(C)CC(C)(C)NC(=S)N12 (stereo not drawn)	i	6%	-9%	-2	0	1
Cc1cc(NC(=O)c2ccc(Br)c([N+](=O)[O-])c2)no1	i	-31%	4%	8	-19	0
C/C(CC1CC(C)(C)OC1=O)=N\NC(N)=S (stereo not drawn)	i	6%	-3%	16	5	-14
COc1cc(NC(=O)C(C)Oc2ccccc2)c(OC)cc1NC(=O)c1ccccc1 (stereo not drawn)	i	0%	-16%	36*	-17	11
CC(C)C[C@@H](CN1CCC[C@@H]1CN1C(=S)NC[C@@H]1Cc1ccccc1)N1C[C@H](Cc2ccc(O)cc2)N(CC2CCCCCC2)C1=S	14µM*	nt	22µM*	0	-15	5
C=CC1=C2C=C(C3CC3)N(CCCN(CC)CC)C=C2C(=O)C(C)(OC(=O)c2ccco2)C1=O (stereo not drawn)	i	13%	-5%	46*	7	-13
O=C1CCCC(O)=C1C(C#Cc1ccccc1)C1=C(O)CCCC1=O	?	-65%	?	-5	-99*	-61*
O=[N+]([O-])c1ccc(/C=N/Nc2ncccc2[N+](=O)[O-])s1	i	-12%	-5%	-6	-3	-21
CNC(=O)NC(=O)C(C)OC(=O)c1c2c(nc3ccccc13)/C(=C/c1cccs1)CC2 (stereo not drawn)	nt	4%	0%	37*	-4	2
O=C1CCC[C@H]2c3[nH]c4ccccc4c3CCN12	i	1%	4%	-22	24	-51*
CCN(CC)C(=O)c1ccccc1NC(=O)CN1C(=O)c2ccccc2C1=O	i	?	1%	1	22	-11
SMILES	S2 tox	a7 integrin act	ATXN2 expr inh	DRD3 agonist	IL1B secr inh	DRD3 antagonist
COc1ccc(OC)c(-c2cc(C3CCN(C(=O)OC(C)(C)C)CC3)[nH]n2)c1	i	-8%	10%	46*	-57*	14
Nc1nc(SCCO)[nH]c(=O)c1NC(=O)c1ccco1	i	?	7%	1	11	-10
CC(C)(C)C(=O)OCOC(=O)[C@@H]1N2C(=O)[C@@H](N=CN3CCCCCC3)[C@H]2SC1(C)C	i	nt	-5%	32*!	18	0
Cc1ccc(C(=O)NC(=S)NNC(=O)CCN2CCOCC2)cc1	i	-14%	7%	3	22	-3
Cc1ccccc1OCC(=O)N/N=C/c1cccc(Oc2ccc([N+](=O)[O-])cc2[N+](=O)[O-])c1	?	-56%	-25%	10	-96*	20
ONC(=Nc1cccc(C(F)(F)F)c1)c1cccnc1	i	0%	-34%	-2	-6	-63*
FC(F)(F)c1cccc(-c2cc(C3CCNCC3)[nH]n2)c1	i	?	-19%	7	?	18
O=C(O)/C=C/C(=O)Nc1nc(-c2ccc3ccccc3c2)cs1	?	-1%	-12%	-10	13	23
CCNC(=O)C1(C)CCN(C(=O)c2ccc(C)c(F)c2)C1 (stereo not drawn)	i	nt	5%	3	-11	25
COc1ccc(CCNCC2C(Oc3ccc(Cl)cc3)C(=O)N2c2ccccc2C)cc1OC (stereo not drawn)	i	-26%	?	-4	-73*	6
Cc1ccc(NC(=O)C2CCC2)cc1S(=O)(=O)N1CCCCCC1	i	19%	-24%	-7	-8	-3
C[C@@H]([C@H](O)c1ccc(O)cc1)N1CCC(Cc2ccccc2)CC1	i	nt	nt	nt	nt	nt
COc1cc([C@H]2c3[nH]c4ccccc4c3C[C@H]3C(=O)N4[C@@H](c5cc(OC)c(OC)c(OC)c5)c5[nH]c6ccccc6c5C[C@H]4C(=O)N23)cc(OC)c1OC	16µM*	-1%	?	-23	5	0
COc1ccc(S(=O)(=O)N2CCOCC2)cc1NC(=O)/C=C/c1ccc(F)cc1	i	-1%	-4%	-3	-29	11
Cc1cc(=O)[nH]c(N=N/C(=N/Nc2ccc(O)cc2)c2ccccc2)n1	?	-32%	?	2	112	-101*
CC(=O)OCC(=O)[C@@]1(O)CC[C@H]2[C@@H]3CCC4=CC(=O)C=C[C@]4(C)[C@@]3(F)[C@@H](O)C[C@@]21C	i	nt	-14%	-25	-56*	0
O=C(c1cc2nc(-c3ccco3)cc(C(F)(F)F)n2n1)N1CCN(c2ccc(F)cc2)CC1	i	-8%	-12%	22	-76*	16
COP(=O)(OC)c1nc(-c2cccc3ccccc23)oc1NCCc1ccccc1	nt	1%	9%	2	-95*	-2
N#CCNC(=O)c1ccc(-c2ccnc(Nc3ccc(N4CCOCC4)cc3)n2)cc1	nt	nt	19µM*	nt	nt	nt
